Results: PubChem BioAssay AID777 (Sanford-Burnham Center for Chemical Genomics, 2007)
The whole screen tested about 96,000 compounds, of which about 19,000 (20%) were called active. The list is a sample of the results. Values without a mark were called inactive.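 Rule for the calls: active = blocking of liver enzyme CYP2C9 beyond about 50% at 5 µM (limit read from the data); inactive = the rest.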

Target: Cytochrome P450 2C9 (Homo sapiens) (UniProt P11712)
Test: blockers of cytochrome P450 2C9 activity – biochemical, luminescence, ADME assay, primary screen (AID 777)
Conditions: CYP2C9 Supersomes, luciferin-H conversion, at 5 µM, active compounds read high

Cytochrome P450 2C9 (Homo sapiens), sequence (P11712 whole entry, looked up): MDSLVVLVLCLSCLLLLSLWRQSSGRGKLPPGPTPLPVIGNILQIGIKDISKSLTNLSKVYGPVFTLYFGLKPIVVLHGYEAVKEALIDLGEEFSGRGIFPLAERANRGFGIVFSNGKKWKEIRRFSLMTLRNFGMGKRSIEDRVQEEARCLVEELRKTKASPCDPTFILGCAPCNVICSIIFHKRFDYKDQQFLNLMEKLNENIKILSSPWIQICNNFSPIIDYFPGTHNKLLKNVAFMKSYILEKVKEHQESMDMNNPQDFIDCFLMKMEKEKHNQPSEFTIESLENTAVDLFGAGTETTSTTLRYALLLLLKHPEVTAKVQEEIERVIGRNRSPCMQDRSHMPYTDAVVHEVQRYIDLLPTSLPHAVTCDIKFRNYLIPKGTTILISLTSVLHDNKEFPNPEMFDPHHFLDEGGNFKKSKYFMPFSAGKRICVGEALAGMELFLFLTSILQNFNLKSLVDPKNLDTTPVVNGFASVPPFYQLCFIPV

SMILES	inhibition
CC(C)Oc1ccc(Oc2ccc(C(F)(F)F)cn2)cc1	23.3%
Cc1[nH]c2ccccc2c1C(=O)COC(=O)C(C)C	-5%
Cc1cccc(NC(=O)C2CCN(S(=O)(=O)c3cccc4cccnc34)CC2)c1	-180%
COC(=O)c1ccc(COC(=O)c2c(C)nn(Cc3ccccc3Cl)c2Cl)o1	83.3% (active)
Cc1ccc(Cn2c(NC(=O)c3ccco3)nc3ccccc32)cc1	-10.6%
O=C(COC(=O)c1ccccc1C(=O)c1ccccc1)c1ccco1	90.4% (active)
CC(C)Oc1ccc(C(=O)Nc2cc(=O)n(C)c(=O)n2C)cc1	10.6%
O=C(CSc1nnc(-c2cccs2)n1-c1ccccc1)N1CCN(C(=O)c2ccco2)CC1	23.6%
CCOC(=O)c1sc(/N=C/Nc2nc(C)c(C(=O)OCC)s2)nc1C	29.2%
O=c1c2ccccc2nc2n1C(CSc1ccc(F)cc1)CN2 (stereo not given)	1.1%
Cc1ccc(C(c2nnnn2CS(=O)(=O)c2ccc(C)cc2)N2CCC(C)CC2)cc1 (stereo not given)	-18.8%
Cc1cc(C)c2nc(N3CCCC3)c(C#N)cc2c1	9.6%
Nc1c(-c2cccc(Cl)c2)cnn1-c1cccc([N+](=O)[O-])c1	4.4%
Cc1ccc(C(=O)N2CCN(C3CCCCC3)CC2)s1	25.8%
CC(O)CN(Cc1ccc(Cl)cc1)CC(C)O (stereo not given)	-2.8%
COc1cccc(C(=O)c2cc3ccc(O)cc3oc2=O)c1	92.8% (active)
Nc1nc(Br)c2ccccc2c1-c1ccc(F)cc1	2.2%
COc1ccccc1-c1nc(C(F)(F)F)c(OC)o1	17%
COc1ccc(-c2cc3n(n2)CCc2nc4ccccc4n2-3)cc1	-8.6%
CCC(=O)Nc1nc2ccccc2n1Cc1ccccc1C	-6.9%
CCC(=O)Nc1cccc(NC(=O)CSc2nnc(-c3ccc(NS(C)(=O)=O)cc3)n2C)c1	51.3% (active)
CC(=O)NS(=O)(=O)c1ccc(NC(=O)/C=C/c2ccccc2Cl)cc1	12.7%
Cn1cc([N+](=O)[O-])c(C(=O)Nc2ccc3c(c2)OCCO3)n1	8.7%
CCOc1ccc(CCNC(=O)C2CCN(c3ccc(N4CCOCC4)nn3)CC2)cc1OCC	14%
CCN(CC)CC(=O)Nc1nn(-c2ccccc2)nc1C(N)=O	-20.1%

SMILES	inhibition
COc1ccc(OC)c(/C=N/NC(=O)CSc2nnc(C)n2-c2ccccc2)c1	20.2%
O=C1c2ccccc2C(=O)N1CCC(c1ccccc1)c1ccco1 (stereo not given)	40.2%
CC(=O)c1ccc2c(c1)c1ccccc1n2CC(C)C	20.5%
Cc1cccn2c(=O)c(/C=C(\C#N)S(=O)(=O)c3ccc(Cl)cc3)c(N3CCC(C(N)=O)CC3)nc12	96.9% (active)
FC(F)(F)c1ccc2nnc(-c3c(Cl)cccc3Cl)n2c1	25.7%
O=C(CNC(=O)c1ccc(Cl)cc1Cl)NCC(=O)Nc1ccccc1N1CCOCC1	57.6% (active)
c1ccc(Cc2nn3c(Cn4cnc5ccccc54)nnc3s2)cc1	24.4%
Cc1ccc(C)c(S(=O)(=O)n2cnc3ccccc32)c1	-14.6%
COCCNC(=O)C(c1ccc(C)o1)N(Cc1ccccc1)C(=O)Cn1nnc2ccccc21 (stereo not given)	16.2%
Cn1c(=O)n(C)c2cc(S(=O)(=O)N3CCCc4ccccc43)ccc21	66.5% (active)
CCS(=O)(=O)NCCc1ccc(OC)c(OC)c1	0.1%
O=C1N=C(N2CCCC2)S/C1=C\c1cccc(Br)c1	-42.1%
Cc1ccc(OC(=O)c2cc3ccccc3o2)cc1	-2.9%
CC1(C)Oc2ccc3ccc(=O)oc3c2/C(=C/NCCO)C1=O	4.1%
O=C(Nc1nncs1)c1ccccc1NS(=O)(=O)c1cccs1	76.4% (active)
O=C(CCC(=O)OCC(F)(F)C(F)F)NCc1ccccc1	4.8%
O=C(O)COc1nsnc1N1CCOCC1	-22.9%
CC(CCO)Nc1nc2c([nH]1)c(=O)n(C)c(=O)n2C (stereo not given)	19.8%
Cc1[nH]n(-c2cccc(Cl)c2)c(=O)c1/C=N/n1c(C)nc2ccccc2c1=O	70.7% (active)
COc1cc(OC)c(C(=O)Nc2ccc(N(C)C)cc2)cc1OC	33.3%
Cc1cccc(NC(=S)N2CCC(c3nc4ccccc4s3)CC2)c1	-16.4%
COc1ccc(NC(=O)CC2COc3ccccc3O2)c(OC)c1 (stereo not given)	5.9%
CN1CCN(S(=O)(=O)c2ccc(NC(=O)C3CCCO3)cc2)CC1 (stereo not given)	60% (active)
Cc1ccc(S(=O)(=O)N2CC(=O)Nc3ccccc32)cc1C	-50.4%
S=C1NC(c2ccccc2)=NCN1c1ccc(Br)cc1	19.4%
